According to PubChem BioAssay AID1159580 (chemical genetic matrix, 2015):
The campaign covered roughly 5,500 compounds. About 2,000 (36%) were called active. About 18% were inconclusive and are not listed. Cut-off read from the data, not from the text of the source: active = normalized growth mostly below about 0.91 (no sharp cut-off); inconclusive = no clear call, values can overlap the other calls; inactive = mostly above about 0.92. Some of the results follow.

Assay: chemical genetic growth profiling, strain panel (AID 1159580);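 note: tested at 20 µM; growth read once vehicle control cultures reached saturation at 30 °C; 1 = growth at the plate median or of vehicle wells; lower values mean less growth of the strain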
Conditions: growth OD

Measured: normalized growth

CN[C@@H]1C(OC2[C@H](O[C@H]3[C@H](O)[C@@H](O)[C@H](N=C(N)N)[C@@H](O)[C@@H]3N=C(N)N)OC(C)[C@]2(O)CO)OC(CO)C(O)C1O (stereo partly drawn)
inactive: S. cerevisiae deletion strains, locus YKL009W, strain mrt4, active compounds read low 0.975 | S. cerevisiae deletion strains, locus YKL068W, active compounds read low 0.991 | S. cerevisiae deletion strains, locus YKL085W, strain MDH1 (second series), active compounds read low 1.01 | S. cerevisiae deletion strains, locus YKL085W, strain MDH1, active compounds read low 1.01 | S. cerevisiae deletion strains, locus YKL160W, strain elf1, active compounds read low 1 | S. cerevisiae deletion strains, locus YKL190W, strain CNB1, active compounds read low 0.998 | S. cerevisiae deletion strains, locus YKR001C, strain vps1, active compounds read low 0.981 | S. cerevisiae deletion strains, locus YKR026C, strain gcn3, active compounds read low 0.992 | S. cerevisiae deletion strains, locus YKR091W, strain srl3, active compounds read low 0.998 | S. cerevisiae deletion strains, locus YLL001W, strain dnm1, active compounds read low 0.995 | S. cerevisiae deletion strains, locus YLL026W, active compounds read low 0.998 | S. cerevisiae deletion strains, locus YLL041C, strain sdh2, active compounds read low 1.01 | S. cerevisiae deletion strains, locus YLR027C, strain aat2, active compounds read low 1 | S. cerevisiae deletion strains, locus YLR039C, strain RIC1, active compounds read low 1.01 | S. cerevisiae deletion strains, locus YLR058C, strain SHM2, active compounds read low 0.985 | S. cerevisiae deletion strains, locus YLR102C, strain apc9, active compounds read low 0.976 | S. cerevisiae deletion strains, locus YLR113W, strain HOG1, active compounds read low 1.06 | S. cerevisiae deletion strains, locus YLR221C, strain rsa3, active compounds read low 1.02 | S. cerevisiae deletion strains, locus YLR258W, strain gsy2, active compounds read low 1.01 | S. cerevisiae deletion strains, locus YLR262C, strain YPT6 (second series), active compounds read low 1 | S. cerevisiae deletion strains, locus YLR262C, strain YPT6, active compounds read low 1.01 | S. cerevisiae deletion strains, locus YLR268W, strain sec22, active compounds read low 0.985 | S. cerevisiae deletion strains, locus YLR320W, strain mms22, active compounds read low 1.03 | S. cerevisiae deletion strains, locus YLR330W, strain CHS5, active compounds read low 0.991 | S. cerevisiae deletion strains, locus YLR342W, strain FKS1 (second series), active compounds read low 1.04 | S. cerevisiae deletion strains, locus YLR342W, strain FKS1, active compounds read low 1 | S. cerevisiae deletion strains, locus YLR357W, strain rsc2, active compounds read low 0.962 | S. cerevisiae deletion strains, locus YLR370C, strain arc18, active compounds read low 1.01 | S. cerevisiae deletion strains, locus YLR371W, strain rom2, active compounds read low 0.973 | S. cerevisiae deletion strains, locus YLR384C, strain iki3, active compounds read low 0.997 | S. cerevisiae deletion strains, locus YLR418C, strain cdc73, active compounds read low 0.954 | S. cerevisiae deletion strains, locus YML016C, strain PPZ1, active compounds read low 0.993 | S. cerevisiae deletion strains, locus YML032C, strain rad52, active compounds read low 0.988 | S. cerevisiae deletion strains, locus YML120C, strain ndi1, active compounds read low 0.99 | S. cerevisiae deletion strains, locus YML124C, strain tub3, active compounds read low 0.972 | S. cerevisiae deletion strains, locus YMR058W, strain fet3, active compounds read low 1.01 | S. cerevisiae deletion strains, locus YMR078C, strain ctf18, active compounds read low 0.959 | S. cerevisiae deletion strains, locus YMR125W, strain sto1, active compounds read low 0.997 | S. cerevisiae deletion strains, locus YMR129W, active compounds read low 1 | S. cerevisiae deletion strains, locus YMR205C, strain PFK2, active compounds read low 0.995 | S. cerevisiae deletion strains, locus YMR223W, strain ubp8, active compounds read low 0.961 | S. cerevisiae deletion strains, locus YMR231W, strain pep5, active compounds read low 1.01 | S. cerevisiae deletion strains, locus YMR263W, strain SAP30, active compounds read low 0.979 | S. cerevisiae deletion strains, locus YMR307W, strain GAS1, active compounds read low 1.1 | S. cerevisiae deletion strains, locus YNL067W, strain RPL9B, active compounds read low 0.976 | S. cerevisiae deletion strains, locus YNL071W, strain lat1, active compounds read low 1.01 | S. cerevisiae deletion strains, locus YNL183C, strain NPR1, active compounds read low 0.99 | S. cerevisiae deletion strains, locus YNL209W, strain ssb2, active compounds read low 0.996 | S. cerevisiae deletion strains, locus YNL233W, strain BNI4, active compounds read low 0.976 | S. cerevisiae deletion strains, locus YNL248C, strain rpa49, active compounds read low 1.02 | S. cerevisiae deletion strains, locus YNL250W, strain rad50, active compounds read low 0.975 | S. cerevisiae deletion strains, locus YNL271C, strain bni1, active compounds read low 0.975 | S. cerevisiae deletion strains, locus YNL298W, strain CLA4, active compounds read low 0.977 | S. cerevisiae deletion strains, locus YNL307C, strain MCK1, active compounds read low 0.976 | S. cerevisiae deletion strains, locus YNL322C, strain KRE1 (second series), active compounds read low 0.993 | S. cerevisiae deletion strains, locus YNL322C, strain KRE1, active compounds read low 0.998 | S. cerevisiae deletion strains, locus YNR049C, strain mso1, active compounds read low 1 | S. cerevisiae deletion strains, locus YNR052C, strain pop2, active compounds read low 0.972 | S. cerevisiae deletion strains, locus YOL012C, strain htz1 1 | S. cerevisiae deletion strains, locus YOL147C, strain pex11, active compounds read low 0.982 | S. cerevisiae deletion strains, locus YOR001W, strain rrp6, active compounds read low 1 | S. cerevisiae deletion strains, locus YOR061W, strain CKA2, active compounds read low 0.991 | S. cerevisiae deletion strains, locus YOR069W, strain VPS5, active compounds read low 0.993 | S. cerevisiae deletion strains, locus YOR070C, strain gyp1, active compounds read low 1.01 | S. cerevisiae deletion strains, locus YOR080W, strain dia2, active compounds read low 0.996 | S. cerevisiae deletion strains, locus YOR083W, strain WHI5, active compounds read low 0.998 | S. cerevisiae deletion strains, locus YOR106W, strain vam3, active compounds read low 1.05 | S. cerevisiae deletion strains, locus YOR136W, strain idh2, active compounds read low 0.976 | S. cerevisiae deletion strains, locus YOR144C, strain elg1, active compounds read low 0.984 | S. cerevisiae deletion strains, locus YOR184W, strain ser1, active compounds read low 0.978 | S. cerevisiae deletion strains, locus YOR231W, strain MKK1, active compounds read low 1.04 | S. cerevisiae deletion strains, locus YOR265W, strain rbl2, active compounds read low 0.998 | S. cerevisiae deletion strains, locus YOR270C, strain vph1, active compounds read low 1.07 | S. cerevisiae deletion strains, locus YOR290C, strain snf2, active compounds read low 1.02 | S. cerevisiae deletion strains, locus YOR316C, strain cot1, active compounds read low 0.976 | S. cerevisiae deletion strains, locus YPL051W, strain arl3, active compounds read low 1.01 | S. cerevisiae deletion strains, locus YPL055C, strain LGE1, active compounds read low 1.01 | S. cerevisiae deletion strains, locus YPL078C, strain atp4, active compounds read low 1 | S. cerevisiae deletion strains, locus YPL106C, strain sse1, active compounds read low 1.02 | S. cerevisiae deletion strains, locus YPL240C, strain hsp82, active compounds read low 0.993 | S. cerevisiae deletion strains, locus YPL241C, strain CIN2, active compounds read low 0.998 | S. cerevisiae deletion strains, locus YPL256C, strain CLN2, active compounds read low 1.06 | S. cerevisiae deletion strains, locus YPR119W, strain clb2, active compounds read low 0.971 | S. cerevisiae deletion strains, locus YPR141C, strain kar3, active compounds read low 0.972 | S. cerevisiae deletion strains, locus YPR163C, strain tif3, active compounds read low 0.971 | S. cerevisiae deletion strains, locus YPR167C, strain met16, active compounds read low 0.97 | S. cerevisiae deletion strains, strain wtn01, active compounds read low 0.975 | S. cerevisiae strains, strain wild type, active compounds read low 0.999
